Measurements as given in article PMC11006913.
Numbering of substitutions follows the chain as printed.

Experiments:
Test in all cases: PBM; 200 nM protein, PBS
Details in all cases: dsDNA, one strand shown
[1] = target: T1, NKX2-6 (Homo sapiens, UniProt A6NCS4 118-204)
T1 sequence: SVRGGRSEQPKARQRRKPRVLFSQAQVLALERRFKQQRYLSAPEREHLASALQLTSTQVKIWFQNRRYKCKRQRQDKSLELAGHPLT

[2] = target: T2, NKX2-6 (Homo sapiens, UniProt A6NCS4 118-204, F151L)
T2 sequence: T1 sequence with F34L

[3] = target: PITX2 (Homo sapiens, UniProt Q99697 72-157)

Sequence | binding signal [1] | binding signal [2] | binding signal [3]
CAGGGTCG | 9.43 upbm affinity estimate (log intensity, higher = more binding, comparable within an allelic series) | 9.26 upbm affinity estimate (log intensity, higher = more binding, comparable within an allelic series) | 
AAGTCATT | 11.3 upbm affinity estimate (log intensity, higher = more binding, comparable within an allelic series) | 9.8 upbm affinity estimate (log intensity, higher = more binding, comparable within an allelic series) | 
CATGTGGG | 9.41 upbm affinity estimate (log intensity, higher = more binding, comparable within an allelic series) | 9.56 upbm affinity estimate (log intensity, higher = more binding, comparable within an allelic series) | 
AAACACTA | 11.5 upbm affinity estimate (log intensity, higher = more binding, comparable within an allelic series) | 9.97 upbm affinity estimate (log intensity, higher = more binding, comparable within an allelic series) | 
CCGTAGCA | 9.41 upbm affinity estimate (log intensity, higher = more binding, comparable within an allelic series) | 9.46 upbm affinity estimate (log intensity, higher = more binding, comparable within an allelic series) | 
GGCGTTAC | 9.36 upbm affinity estimate (log intensity, higher = more binding, comparable within an allelic series) | 9.53 upbm affinity estimate (log intensity, higher = more binding, comparable within an allelic series) | 
CGTCCTGC | 9 upbm affinity estimate (log intensity, higher = more binding, comparable within an allelic series) | 9.34 upbm affinity estimate (log intensity, higher = more binding, comparable within an allelic series) | 7.8 upbm affinity estimate (log intensity, higher = more binding, comparable within an allelic series)
CAGATCCC | 9.68 upbm affinity estimate (log intensity, higher = more binding, comparable within an allelic series) | 9.49 upbm affinity estimate (log intensity, higher = more binding, comparable within an allelic series) | 
GATACTTA | 13.3 upbm affinity estimate (log intensity, higher = more binding, comparable within an allelic series) | 10.5 upbm affinity estimate (log intensity, higher = more binding, comparable within an allelic series) | 
CCCGCGTC | 9.23 upbm affinity estimate (log intensity, higher = more binding, comparable within an allelic series) | 9.39 upbm affinity estimate (log intensity, higher = more binding, comparable within an allelic series) | 
CCACAGCG | 8.94 upbm affinity estimate (log intensity, higher = more binding, comparable within an allelic series) | 9.3 upbm affinity estimate (log intensity, higher = more binding, comparable within an allelic series) | 
ACGGGACT | 9.76 upbm affinity estimate (log intensity, higher = more binding, comparable within an allelic series) | 9.42 upbm affinity estimate (log intensity, higher = more binding, comparable within an allelic series) | 
CACCGTAG | 9.56 upbm affinity estimate (log intensity, higher = more binding, comparable within an allelic series) | 9.37 upbm affinity estimate (log intensity, higher = more binding, comparable within an allelic series) | 
CGGGATCC | 9.34 upbm affinity estimate (log intensity, higher = more binding, comparable within an allelic series) | 9.34 upbm affinity estimate (log intensity, higher = more binding, comparable within an allelic series) | 
AAGGGTCA | 11.8 upbm affinity estimate (log intensity, higher = more binding, comparable within an allelic series) | 10 upbm affinity estimate (log intensity, higher = more binding, comparable within an allelic series) | 
CCCAGCAG | 9.19 upbm affinity estimate (log intensity, higher = more binding, comparable within an allelic series) | 9.49 upbm affinity estimate (log intensity, higher = more binding, comparable within an allelic series) | 
CCGCGTTC | 9.4 upbm affinity estimate (log intensity, higher = more binding, comparable within an allelic series) | 9.39 upbm affinity estimate (log intensity, higher = more binding, comparable within an allelic series) | 
CGTTTGCC | 9.35 upbm affinity estimate (log intensity, higher = more binding, comparable within an allelic series) | 9.53 upbm affinity estimate (log intensity, higher = more binding, comparable within an allelic series) | 
CAGCCGTC | 9.5 upbm affinity estimate (log intensity, higher = more binding, comparable within an allelic series) | 9.26 upbm affinity estimate (log intensity, higher = more binding, comparable within an allelic series) | 
CAGCTCAG | 9.47 upbm affinity estimate (log intensity, higher = more binding, comparable within an allelic series) | 9.39 upbm affinity estimate (log intensity, higher = more binding, comparable within an allelic series) | 
CTTAAGGC | 11.5 upbm affinity estimate (log intensity, higher = more binding, comparable within an allelic series) | 9.76 upbm affinity estimate (log intensity, higher = more binding, comparable within an allelic series) | 
AAATACTC | 11.4 upbm affinity estimate (log intensity, higher = more binding, comparable within an allelic series) | 9.88 upbm affinity estimate (log intensity, higher = more binding, comparable within an allelic series) | 
AGACGCTG | 9.21 upbm affinity estimate (log intensity, higher = more binding, comparable within an allelic series) | 9.48 upbm affinity estimate (log intensity, higher = more binding, comparable within an allelic series) | 
ATGCCCTG | 9.6 upbm affinity estimate (log intensity, higher = more binding, comparable within an allelic series) | 9.34 upbm affinity estimate (log intensity, higher = more binding, comparable within an allelic series) | 
CCTTAATC | 11.3 upbm affinity estimate (log intensity, higher = more binding, comparable within an allelic series) | 9.82 upbm affinity estimate (log intensity, higher = more binding, comparable within an allelic series) | 
CGGCGTGA | 9.3 upbm affinity estimate (log intensity, higher = more binding, comparable within an allelic series) | 9.33 upbm affinity estimate (log intensity, higher = more binding, comparable within an allelic series) | 
TCAACTCA | 11.4 upbm affinity estimate (log intensity, higher = more binding, comparable within an allelic series) | 9.78 upbm affinity estimate (log intensity, higher = more binding, comparable within an allelic series) | 
CACTCTGG | 11.6 upbm affinity estimate (log intensity, higher = more binding, comparable within an allelic series) | 9.66 upbm affinity estimate (log intensity, higher = more binding, comparable within an allelic series) | 
CAGACGGG | 9.56 upbm affinity estimate (log intensity, higher = more binding, comparable within an allelic series) | 9.37 upbm affinity estimate (log intensity, higher = more binding, comparable within an allelic series) | 
AACACGCC | 9.5 upbm affinity estimate (log intensity, higher = more binding, comparable within an allelic series) | 9.31 upbm affinity estimate (log intensity, higher = more binding, comparable within an allelic series) | 
